Records with an inconclusive call do not appear. A call without a number means that no potency is given here. Activity calls are given as the source filed them. Calls follow the shape of the dose curve; as a rule, active = well fitted curve in the direction sought with a large enough effect; inconclusive = small, poorly fitted or top-dose-only effect, or another doubt; inactive = no such curve, though single readings can be large; an effect the other way counts as inactive or inconclusive.

The target of the first assay is ATP-dependent 6-phosphofructokinase (Trypanosoma brucei brucei) (UniProt O15648). The assay can be described thus: qHTS Assay to Find Inhibitors of T. brucei phosphofructokinase: hit validation (AID 492961). The following applies: T. brucei PFK, ADP-Glo luminescence; series mostly up to 51.4 µM. The method in brief: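 Luminescence from ADP-Glo reports ADP generated as T. brucei PFK (1.25 nM) phosphorylates 0.5 mM fructose-6-phosphate using 0.1 mM ATP. Reactions ran 45 min at room temperature, pH 8.0.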
ATP-dependent 6-phosphofructokinase (Trypanosoma brucei brucei), sequence (O15648 whole entry, looked up): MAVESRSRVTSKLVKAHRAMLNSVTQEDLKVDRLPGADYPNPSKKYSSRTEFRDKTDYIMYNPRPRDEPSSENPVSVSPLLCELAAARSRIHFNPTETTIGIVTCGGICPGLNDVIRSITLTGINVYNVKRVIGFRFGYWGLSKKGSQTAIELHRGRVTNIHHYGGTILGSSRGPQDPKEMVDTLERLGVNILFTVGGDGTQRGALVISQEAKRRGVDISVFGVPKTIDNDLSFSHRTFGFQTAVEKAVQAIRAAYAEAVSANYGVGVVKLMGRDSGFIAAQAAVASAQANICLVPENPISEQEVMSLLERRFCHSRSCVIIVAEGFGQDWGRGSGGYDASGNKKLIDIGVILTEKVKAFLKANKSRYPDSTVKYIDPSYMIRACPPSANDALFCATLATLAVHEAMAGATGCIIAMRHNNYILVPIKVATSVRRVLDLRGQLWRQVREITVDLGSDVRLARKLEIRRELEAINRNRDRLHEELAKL
As to `CN1C(=O)CN=C(c2ccccc2)c2cc([N+](=O)[O-])ccc21`, the Potency entry is “inactive”.

As to `Nc1ccc(N)cc1`, the Potency entry is “inactive”.

`CCS(=O)(=O)C(C)(C)S(=O)(=O)CC`: the Potency result is “inactive”.

With `CC(C)C(Br)C(=O)NC(N)=O` (stereo not given), the Potency result was “inactive”.

As to `OC(O)C(Cl)(Cl)Cl`, the Potency result was “inactive”.

With `N#Cc1nn(-c2c(Cl)cc(C(F)(F)F)cc2Cl)c(N)c1S(=O)C(F)(F)F` (stereo not given), the Potency result was “inactive”.

For the molecule `COCC(=O)N(c1c(C)cccc1C)C(C)C(=O)OC` (stereo not given), the Potency result is “inactive”.

`C=CCOC(Cn1ccnc1)c1ccc(Cl)cc1Cl` (stereo not given): the Potency result was “inactive”.

As for `CC(Cc1ccccc1)NCc1ccccc1Cl` (stereo not given), the Potency result is “inactive”.

For `CCNc1nc(Cl)nc(NCC)n1`, the Potency result is “inactive”.

In the case of `C[N+]1(CCC(C(N)=O)(c2ccccc2)c2ccccc2)CCCCC1`, the Potency result is “inactive”.

Take `C[C@]12CC[C@H]3[C@@H](CC=C4C[C@@H](O)CC[C@@]43C)[C@@H]1CC[C@@H]2O`: the Potency result is “inactive”.

Consider `CC(C)(O)C(Cl)(Cl)Cl`, for which the Potency result is “inactive”.

`CN1C[C@@H](NS(=O)(=O)N(C)C)C[C@@H]2c3cccc4c3c(cn4C)C[C@H]21`: the Potency entry is “inactive”.

With `CCC1(c2ccccc2)CCC(=O)NC1=O` (stereo not given), the Potency entry is “inactive”.

In the case of `CCN(CC)CCOC(=O)C(C)(c1ccccc1)c1ccccc1`, the Potency result was “inactive”.

Take `COc1ccc(CN2CCNCC2)c(OC)c1OC`: the Potency entry was “inactive”.

As for `CCOC(=O)NC(O)C(Cl)(Cl)Cl` (stereo not given), the Potency result is “inactive”.

For `Cc1ccc(N=CN(C)C=Nc2ccc(C)cc2C)c(C)c1`, the Potency entry is “inactive”.

`CN1CCc2cc(Cl)c(O)cc2[C@H]2c3ccccc3CC[C@@H]21`: the Potency entry was “inactive”.

On to `C[N+](C)(C)CCOC(=O)C(O)(c1ccccc1)c1ccccc1`, for which the Potency entry is “inactive”.

As to `NCc1cccnc1`, the Potency result was “inactive”.

With `CN1C(=O)[C@@H](NC(=O)c2cc3ccccc3[nH]2)N=C(c2ccccc2)c2ccccc21`, the Potency entry is “inactive”.

`CCCCCCCCCCCC[N+](C)(C)CCOc1ccccc1`: the Potency entry was “inactive”.

For the molecule `NC(=O)OCCCc1ccccc1`, the Potency result is “inactive”.

In the case of `CC(C)[N+](C)(CCC(C(N)=O)(c1ccccc1)c1ccccc1)C(C)C`, the Potency result was “inactive”.

For `CC(C)NCC(O)c1ccc(N)c(C#N)c1` (stereo not given), the Potency entry was “inactive”.

On to `ClC1=C(Cl)C2(Cl)C(CBr)CC1(Cl)C2(Cl)Cl` (stereo not given), for which the Potency result was “inactive”.

Regarding `CCC1(CC)C(=O)NC(=O)NC1=O`, the Potency entry is “inactive”.

System in a further assay: not listed separately
The assay can be described thus: Inducers of the Endoplasmic Reticulum Stress Response (ERSR) in human glioma: Validation (AID 504836). To be noted: human glioma cells, ER stress response reporter; series mostly up to 38.3 µM. Summed up:
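Stably transfected U87-MG glioma cells carrying a GRP78-based luciferase sensor; 16 h compound incubation. Luminescence end-point read 10 min after Bright-Glo addition at room temperature.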
On to `COc1cc(C(=O)OCCCN2CCCN(CCCOC(=O)c3cc(OC)c(OC)c(OC)c3)CC2)cc(OC)c1OC`, for which the result was inactive.

For the molecule `NCCc1ccc(O)c(O)c1`, the molecule was classed as inactive.

In the case of `CC(C)NCC(O)COc1ccc(COCCOC(C)C)cc1` (stereo not given), the call was inactive.

Consider `CN(C)CCC(c1ccccc1)c1ccccn1` (stereo not given), for which the result was inactive.

`CC[C@H]1CN2CCc3cc(OC)c(OC)cc3[C@@H]2C[C@@H]1C[C@H]1NCCc2cc(OC)c(OC)cc21`: the outcome was inactive.

In the case of `O=C1NCN(c2ccccc2)C12CCN(CCCC(c1ccc(F)cc1)c1ccc(F)cc1)CC2`, the molecule was called inactive.

In the case of `Cc1cc(C(C)(C)C)c(O)c(C)c1CC1=NCCN1`, the molecule was classed as inactive.

`CC(C)(C)c1ccc(C(O)CCCN2CCC(C(O)(c3ccccc3)c3ccccc3)CC2)cc1` (stereo not given): the result was inactive.

Turning to `COc1ccc(CCN(C)CCCC(C#N)(c2cc(OC)c(OC)c(OC)c2)C(C)C)cc1OC` (stereo not given), the molecule was called inactive.

For `CCc1cccc2c3c([nH]c12)C(CC)(CC(=O)O)OCC3` (stereo not given), the call was inactive.

For `COc1ccc2c(c1)c(CC(=O)O)c(C)n2C(=O)c1ccc(Cl)cc1`, the molecule was called inactive.

These data come from PubChem BioAssay (NCATS).
